# The full list was thinned out, with the strongest signals kept by preference.
# Key:
# Assay in all cases: glycan array binding signal (z-score within array); higher = stronger binding
# Details in all cases: glycan notation: IUPAC condensed, linker removed
# [1] = molecular target: GalNAc(b1-3)Gal(a1-4)Gal(b1-4)GlcNAc
# Outline: (§1)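 From the Consortium for Functional Glycomics database, 3228 arrays were curated, keeping only those whose protein sequence was available. Binding is given as a within-array Z-score averaged across arrays sharing a protein sequence and across linkers. Negative Z-scores can be read as non-binding.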
# GalNAc3S(b1-4)GlcNAc = molecular target: GalNAc3S(b1-4)GlcNAc
# Outline: as §1
# [2] = molecular target: GlcNAc(a1-4)Gal(b1-4)GlcNAc(b1-3)Gal(b1-4)Glc
# Outline: as §1
# [3] = molecular target: GlcNAc(a1-6)Gal(b1-4)GlcNAc
# Outline: as §1
# [4] = molecular target: GlcNAc(b1-2)[GlcNAc(b1-4)]Man(a1-3)[GlcNAc(b1-4)][GlcNAc(b1-2)[GlcNAc(b1-6)]Man(a1-6)]Man(b1-4)GlcNAc(b1-4)GlcNAc
# Outline: as §1
# [5] = molecular target: GlcNAc(b1-3)Gal(b1-4)GlcNAc(b1-2)Man(a1-3)[GlcNAc(b1-3)Gal(b1-4)GlcNAc(b1-2)Man(a1-6)]Man(b1-4)GlcNAc(b1-4)[Fuc(a1-6)]GlcNAc
# Outline: as §1
# [6] = molecular target: GlcNAc(b1-3)Gal(b1-4)GlcNAc(b1-3)Gal(b1-4)GlcNAc(b1-3)GalNAc
# Outline: as §1
# Man(a1-6)Man = molecular target: Man(a1-6)Man
# Outline: as §1
# Man(b1-4)GlcNAc = molecular target: Man(b1-4)GlcNAc
# Outline: as §1
# Neu5Ac(a2-3)Gal = molecular target: Neu5Ac(a2-3)Gal
# Outline: as §1
# [7] = molecular target: Neu5Ac(a2-3)Gal(b1-3)GalNAc(b1-4)[Neu5Ac(a2-3)]Gal(b1-4)Glc
# Outline: as §1
# [8] = molecular target: Neu5Ac(a2-3)Gal(b1-3)GalNAc(b1-4)[Neu5Ac(a2-8)Neu5Ac(a2-3)]Gal(b1-4)Glc
# Outline: as §1
# [9] = molecular target: Neu5Ac(a2-3)Gal(b1-3)GlcNAc(b1-2)Man(a1-3)[Neu5Ac(a2-3)Gal(b1-3)GlcNAc(b1-2)Man(a1-6)]Man(b1-4)GlcNAc(b1-4)GlcNAc
# Outline: as §1
# [10] = molecular target: Neu5Ac(a2-3)Gal(b1-4)GlcNAc(b1-6)[Neu5Ac(a2-3)Gal(b1-3)]GalNAc
# Outline: as §1
# [11] = molecular target: Neu5Ac(a2-3)[Neu5Ac(a2-6)]GalNAc
# Outline: as §1
# [12] = molecular target: Neu5Ac(a2-6)Gal(b1-4)GlcNAc(b1-2)Man
# Outline: as §1
# [13] = molecular target: Neu5Ac(a2-6)Gal(b1-4)GlcNAc(b1-2)Man(a1-6)[Man(a1-3)]Man(b1-4)GlcNAc(b1-4)GlcNAc
# Outline: as §1
# [14] = molecular target: Neu5Ac(a2-6)Gal(b1-4)GlcNAc(b1-3)Gal(b1-4)GlcNAc(b1-2)Man(a1-3)[Neu5Ac(a2-6)Gal(b1-4)GlcNAc(b1-3)Gal(b1-4)GlcNAc(b1-2)Man(a1-6)]GalNAc
# Outline: as §1
# [15] = molecular target: Neu5Ac(a2-6)GlcNAc(b1-4)GlcNAc
# Outline: as §1
# [16] = molecular target: Neu5Ac(a2-6)GlcNAc(b1-4)GlcNAc(b1-4)GlcNAc
# Outline: as §1
# [17] = molecular target: Neu5Ac(a2-8)Neu5Ac(a2-3)Gal(b1-4)GlcNAc
# Outline: as §1
# [18] = molecular target: Neu5Ac(a2-8)Neu5Ac(a2-8)Neu5Ac(a2-8)Neu5Ac(a2-3)[GalNAc(b1-4)]Gal(b1-4)Glc
# Outline: as §1
# [19] = molecular target: Neu5Ac9Ac(a2-3)Gal(b1-4)GlcNAc
# Outline: as §1
# Neu5Gc(a2-6)GalNAc = molecular target: Neu5Gc(a2-6)GalNAc
# Outline: as §1
# [20] = molecular target: Neu5Gc(a2-8)Neu5Gc(a2-3)Gal(b1-4)GlcNAc
# Outline: as §1
binder,measurement,setting,value
"Awp3 (Candida glabrata), B4UN32 (protein) MISFVTLLAILGLLSISWADQTVRSVAGDQRVTDPVIVGDNSILDYYGGSNYDFSNNFEIGRGTLYIGKESYFSSFQSAPTDVPNSFHLLIKNTNNLQNNGQFIIENIKRHANQCSNSSIQVFPINFQNDGEFEIISGGVEGRCCLPTSVIAPQNFLNNGKFYYKVLTDTGSIYSGSCMQNVDIGASTTTTVNNNLWEFTGSINAQINGAVSGAAQINLDGSNMFVNANTFSGQVVNLINGGSFLQTSDPLSNIVVINGLGTSDTGVTSIAVKGKGKSFTYNPSSGIVKLTTVEGKTYAYQIGCGYNTKKFITNNDSGASYESADNFFVLTYSEPYSPQTCQLENSSIFSSNFISTSTSSSSSSSSASSLPSSMSSSLPSSLSSSLSSSLSSSMSSSMSSLFIIPPPYTTTRSSGSSIIDTEIVSFYSTTDSPGHTITGTTTTTLYGPHTHSSVSTPSSSSESSTTSNSSIESSSLPHTSVSSTPESSITPSSNTISSSPTSDFSSVQSSSIMESSSVVASSSVINSSSIVDSSSSSASSLPSSMSSSLSSSMSSSLPSSMSSSLSSSLSSSLSSSMSSSMSSLFIIPPPYTTTRSSGSSIIDTEIVSFYSTTDSPGHTITGTTTTTLYGPHTHSSVSTPSSSSESSTTSNSSIESSSLPHTSVSSTPESSITPSSNTISSSPTSDFSSVQSSSIMESSSVVASSSVINSSSIVDSSSSSASSLPSSMPSSLPSSMSSSLSSSMSSSLSSSLSSSLSSSMSSSMSSLFIIPPPYTTTRSSGSSIIDTEIVSFYSTTDSPGHTITGTTTTTLYGPHTHSSVSTPSSSSESSTTSNSSIESSSLPHTSVSSTPESSITPSSNTISSSPTSDFSSVQSSSIMESSSVVASSSATQSSSVINSSSIVDSSSSSASSLPSSMPSSLPSSLSSSLSSSLSSSMSSSMSSLFIIPPPYTTTRSSGSSIIDTEIVSFYSTTDSPGHTITGTTTTTLYESSIYSSSSSTIQESELSNTSRTTMTSNSSVSISSTSSRSSFSNTKSSTIVISQSASLPDSKTDIILSTSSNIGYSSRSLLSDLGTSISDSDIHHSVLHSTESYSSNESGTNPFTSIASLSNFIPESSSHTSTALGSENSVISSDILTTMSHPVATNSGDKPTTPKRSEQVSTTMTSSGPTPDTSSFDTDGMSAYSRPEFTTNSLEVNKSSTSQLGNNKQTFSNLQLESTRPHSENEVDNNTRLLQSIQQSSTYGTNNVNPLSPTGSISIPLTEDGQGDNNNWNSPATNDLCTQISFNLTATTITVTDRITITDSIHDISSEVITSYIYQTIVDQKTVTQTVDGKSLANKMSSIPKPSSRSLIQPQPPVAIELQEGAASTSRVSLVSLFISIILVLL",glycan array binding signal (z-score),[1],0.048
same,glycan array binding signal (z-score),GalNAc3S(b1-4)GlcNAc,3.17
same,glycan array binding signal (z-score),[2],-0.466
same,glycan array binding signal (z-score),[3],-0.59
same,glycan array binding signal (z-score),[4],-1.54
same,glycan array binding signal (z-score),[5],2.04
same,glycan array binding signal (z-score),[6],0.914
same,glycan array binding signal (z-score),Man(a1-6)Man,0.889
same,glycan array binding signal (z-score),Man(b1-4)GlcNAc,0.34
same,glycan array binding signal (z-score),Neu5Ac(a2-3)Gal,-1.36
same,glycan array binding signal (z-score),[7],-0.398
same,glycan array binding signal (z-score),[8],-0.714
same,glycan array binding signal (z-score),[9],0.813
same,glycan array binding signal (z-score),[10],-2.35
same,glycan array binding signal (z-score),[11],-0.108
same,glycan array binding signal (z-score),[12],-0.199
same,glycan array binding signal (z-score),[13],0.591
same,glycan array binding signal (z-score),[14],3.08
same,glycan array binding signal (z-score),[15],2.86
same,glycan array binding signal (z-score),[16],2.42
same,glycan array binding signal (z-score),[17],-1.76
same,glycan array binding signal (z-score),[18],1.87
same,glycan array binding signal (z-score),[19],-0.226
same,glycan array binding signal (z-score),Neu5Gc(a2-6)GalNAc,-0.186
same,glycan array binding signal (z-score),[20],0.721
